Reference: ChEMBL document CHEMBL1961873, “Compounds: GSK PKIS; Assays: Nanosyn kinase panel” (2012)
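Note: mean percent inhibition of BRAF kinase activity, from the GSK PKIS kinase inhibitor screening set.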

Each molecule was assayed against Serine/threonine-protein kinase B-raf (Homo sapiens) (UniProt P15056). Details: at 0.1 µM.
Sequence of Serine/threonine-protein kinase B-raf (Homo sapiens) (P15056 whole entry): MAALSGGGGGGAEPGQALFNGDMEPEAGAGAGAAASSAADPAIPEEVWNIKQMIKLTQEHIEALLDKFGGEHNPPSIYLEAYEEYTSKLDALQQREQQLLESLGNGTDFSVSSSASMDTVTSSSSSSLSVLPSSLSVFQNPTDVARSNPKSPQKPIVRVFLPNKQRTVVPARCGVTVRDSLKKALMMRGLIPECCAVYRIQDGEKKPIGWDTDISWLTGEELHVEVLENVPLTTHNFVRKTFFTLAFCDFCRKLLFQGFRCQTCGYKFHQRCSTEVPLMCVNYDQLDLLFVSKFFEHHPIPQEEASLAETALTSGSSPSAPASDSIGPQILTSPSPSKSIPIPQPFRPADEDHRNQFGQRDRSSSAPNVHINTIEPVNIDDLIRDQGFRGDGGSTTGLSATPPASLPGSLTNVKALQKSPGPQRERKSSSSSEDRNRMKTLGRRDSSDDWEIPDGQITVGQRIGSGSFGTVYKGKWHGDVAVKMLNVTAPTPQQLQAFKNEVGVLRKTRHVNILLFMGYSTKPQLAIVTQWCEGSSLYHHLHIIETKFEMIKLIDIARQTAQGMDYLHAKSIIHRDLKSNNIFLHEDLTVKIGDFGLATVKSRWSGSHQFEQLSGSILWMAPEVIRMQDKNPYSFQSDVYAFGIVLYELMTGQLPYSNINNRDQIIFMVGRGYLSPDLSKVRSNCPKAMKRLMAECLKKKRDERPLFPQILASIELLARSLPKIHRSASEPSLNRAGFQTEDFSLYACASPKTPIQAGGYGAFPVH
With `COc1ccc(-c2cc3c(N)ncnc3o2)cc1` the inhibition was -1.18%. For `COc1cccc(-n2ncc3c(N/N=C/c4ccc(F)cc4)ncnc32)c1`, the inhibition was 7.43%. In the case of `Nc1ncc(-c2cccc(S(N)(=O)=O)c2)c2scc(-c3ccc(F)c(Cl)c3)c12`, the inhibition was 6.39%. Molecule `COc1cccc(-c2c[nH]c3c(N/N=C/c4ccncc4)ncnc23)c1` has an inhibition of 3.1%. With `CN(C)CCOc1ccc(-c2nc(-c3ccncc3)c(-c3ccc4c(c3)CC/C4=N\O)[nH]2)cc1` the inhibition was 63.5%. In the case of `Clc1ccc(-c2nn3ncccc3c2-c2ccnc(Nc3ccccc3)n2)cc1`, the inhibition was 2.69%. `CCN1CCC(CC(=O)Nc2n[nH]c3nnc(-c4cccc(F)c4F)cc23)CC1` gave an inhibition of 3.25%. `CCCN(CCS(C)(=O)=O)Cc1ccc(-c2ccc3ncnc(Nc4ccc(OCc5cccc(F)c5)c(Cl)c4)c3c2)o1` showed an inhibition of 3.07%. `NS(=O)(=O)c1ccc(Nc2ncc(-c3ccccc3)o2)cc1` showed an inhibition of 5.82%. In the case of `Fc1cccc(COc2ccc(Nc3ncnc4sc(-c5ccco5)cc34)cc2Cl)c1`, the inhibition was 6.56%. Molecule `c1cc(-c2cnn3nc(N4CCOCC4)ccc23)nc(NC2CC2)n1` has an inhibition of 6.23%. With `Nc1nc(-c2cccc(Cl)c2)c(-c2ccc3ncccc3n2)s1` the inhibition was 7.17%. With `COc1ccc(-c2oc3ncnc(N)c3c2-c2ccc(NC(=O)Nc3cc(C(F)(F)F)ccc3F)cc2)cc1` the inhibition was 6.96%. `Cc1ccc(O)cc1Nc1ccnc2cc(-c3ccccn3)ccc12` showed an inhibition of 9.05%. `Fc1ccc(-c2nn3ccccc3c2-c2ccncc2)cc1` was tested, and the inhibition was 2.84%. For `Cc1ccc2c(-c3ccnc(Nc4ccccc4)n3)c(-c3ccc(F)cc3)nn2n1`, the inhibition was 6.37%. With `COC(=O)c1sc(-n2cnc3cc(OC)c(OC)cc32)cc1OCc1ccccc1C(F)(F)F` the inhibition was 6.09%. In the case of `CC(C)(CO)CNC(=O)c1ccc2c(c1)/C(=N/Nc1ccc(S(N)(=O)=O)cc1)C(=O)N2`, the inhibition was 5.62%. In the case of `COc1ccc2[nH]c3c4[nH]c5ccc(OC)cc5c4c4c(c3c2c1)C(=O)NC4=O`, the inhibition was 5.05%. With `COc1ccc(-c2nn3ncccc3c2-c2ccnc(Nc3ccc4c(c3)OCCO4)n2)cc1` the inhibition was 2.67%. In the case of `NS(=O)(=O)c1ccc(N/N=C2\C(=O)Nc3ccc4ncccc4c32)cc1`, the inhibition was 15%. For `CCc1nn2ncccc2c1-c1ccnc(NC2CC2)n1`, the inhibition was 2.93%. In the case of `CCNC(=O)O[C@H]1CN[C@H](C#Cc2cc3ncnc(Nc4ccc(OCc5cccc(F)c5)c(Cl)c4)c3s2)C1`, the inhibition was 4.28%. `O=C(Nc1n[nH]c2cc(-c3ccc(F)cc3)ccc12)C1CC1` showed an inhibition of 4.3%. Molecule `CN1CCC(n2cnc(-c3ccc(F)cc3)c2-c2ccnc(Nc3ccccc3)n2)CC1` has an inhibition of 3.78%. `COc1cc(N2CCN(C(C)C)CC2)ccc1Nc1nc(Nc2ccc(F)cc2C(N)=O)c2cc[nH]c2n1` gave an inhibition of 2.3%. `CC(=O)NCc1cccc(C#Cc2cncnc2Nc2ccc(OCc3cccc(F)c3)c(Cl)c2)c1` was tested, and the inhibition was 1.06%. In the case of `CCCN1CCC(c2ccc(Nc3nc(Nc4cc(F)ccc4C(N)=O)c4cc[nH]c4n3)c(OC)c2)CC1`, the inhibition was 9.61%. `CN1CCC(n2cnc(-c3ccc(F)cc3)c2-c2ccnc(N)n2)CC1` was tested, and the inhibition was 1.83%. `CC1=C(C(=O)Nc2cc(Cl)c3[nH]ncc3c2)C(c2ccc(C(F)(F)F)cc2)CC(=O)N1` (stereo not drawn) was tested, and the inhibition was 9.34%. `Fc1ccc(-c2nn3ncccc3c2-c2ccnc(Nc3ccc4c(c3)OCCO4)n2)cc1` gave an inhibition of 11.6%. In the case of `Cc1cccc2c1NC(=O)/C2=N\Nc1ccc(S(N)(=O)=O)cc1`, the inhibition was 3.47%. Molecule `Nc1nc(-c2ccc(F)cc2)c(-c2ccc3ncccc3n2)s1` has an inhibition of 6.57%.
